Screens from PubChem.
Rows were chosen to be rich in hits. Some 4.8% of all compounds tested hit in one or more screens of this group.
PfHsp90 yeast 2 – inhibits growth of yeast expressing Plasmodium falciparum Hsp90 | S. cerevisiae expressing PfHsp90, BacTiter-Glo ATP, 48 h; yeast lacking PDR1 and PDR3 efflux regulators | inhibition, % at 9.4 µM | hit rate 0.32% among 310,000 | AID 504621;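 active = every replicate shows inhibition above about 80%, whatever the replicate mean, limit read from the data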;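 note: 0% = DMSO neutral controls and 100% = 20 µM radicicol positive controls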
tim23-1 inh – tim23-1 yeast growth inhibition. S. cerevisiae tim23-1 growth, BacTiter-Glo luminescence, 24 h. inhibition, % at 20 µM. hit rate 1.3% among 330,000. AID 463212;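 active = growth inhibition of the mutant yeast at or above 50%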;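 note: temperature-sensitive mutant grown at 25 °C; plate controls were DMSO-treated mutant yeast for no effect and medium wells lacking yeast for full effect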
TIM10 inh – growth inhibitors of TIM10 yeast strain. S. cerevisiae TIM10 strain growth, BacTiter-Glo luminescence, 24 h. inhibition, % at 10 µM. hit rate 1.4% among 330,000;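 active = inhibition of 40% or more at the single tested concentration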;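 note: wild-type TIM10 isogenic control strain grown at permissive 25 °C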
tim10-1 inh – growth inhibitors of tim10-1 mutant yeast. S. cerevisiae tim10-1 ts strain growth, BacTiter-Glo, 24 h. inhibition, % at 20 µM. hit rate 2.2% among 330,000. AID 463190;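 active = inhibition of at least 40%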;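 note: mutant grown at 25 °C; 0% = DMSO wells with yeast and 100% = wells holding no yeast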
NALP1 yeast inh – NALP1 inhibition. inhibition, % at 10 µM. hit rate 0.61% among 280,000. S. cerevisiae NALP1/ASC/caspase-1 growth, X-gal OD620, 72 h; in the data active = inhibition mostly above about 24%, no sharp cut-off; inactive = mostly below about 32%
SKKanGAS inh – SKKanGAS growth inhibition. inhibition, % at 7.5 µM. S. pyogenes SKKanGAS, kanamycin growth, BacTiter-Glo, 6 h. hit rate 1.3% among 300,000. AID 1662;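 active = mean replicate score, as percent of positive control median, at least 50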;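 note: strain carries kanamycin resistance gene driven by streptokinase promoter and grows in 40 µg/ml kanamycin; loss of luminescence reflects streptokinase promoter inhibition or plain growth inhibition; 0% = median of DMSO wells and 100% = positive control at its reference dose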
tim10-1 conf – confirmation of tim10-1 mutant yeast growth inhibitors. shares compounds with tim10-1 inh. S. cerevisiae tim10-1 ts strain growth, BacTiter-Glo, 24 h. inhibition, % at 20 µM. hit rate 56% among 7,400. AID 463213;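 active = inhibition of yeast growth at or above a set limit in either of two repeat tests at 20 µM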;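 note: tim10-1 mutant grown at permissive 25 °C to find synthetic lethal compounds; 0% = DMSO yeast wells and 100% = medium wells without yeast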
tim10 confirm – TIM10 yeast growth inhibition, confirmed; inhibition, % at 10 µM; AID 463215; shares compounds with TIM10 inh; hit rate 63% among 4,600; S. cerevisiae tim10 strain growth, BacTiter-Glo luminescence, 24 h;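 active = inhibition of yeast growth at or above a set limit in either of two replicates at 10 µM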;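 note: this counterscreen used the strain with wild-type TIM10; 0% = yeast with DMSO and 100% = medium wells lacking yeast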
Starred values were filed as active, the others as inactive; x = not tested or not shown.

SMILES	PfHsp90 yeast 2	tim23-1 inh	TIM10 inh	tim10-1 inh	NALP1 yeast inh	SKKanGAS inh	tim10-1 conf	tim10 confirm
Cc1cccc(NC(=O)c2ccc(-n3ccnc3)nc2)c1	x	-4.7	-0.3	-16.4	30.3	1.7	x	x
Cc1ccc(-n2cnc3cc(NCc4cccs4)ccc32)cc1	-6.2	27.9	62.6*	56.2*	-3.2	42.8	57.2*	63.8*
COc1ccc(CCNC(=S)NC(=O)c2cccc(Cl)c2)cc1OC	x	35.3	40.1*	48.1*	13.5	4.7	29.5*	41.1*
COc1ccc(C2CC2/C(=N/OC(=O)c2cccs2)c2ccccc2)cc1 (stereo not given)	-13.8	45.4	63.4*	63.2*	4.5	-10.0	59.0*	63.9*
O=C(Nc1cccc(Cl)c1)c1ccc2c(c1)OCCO2	26.8	49.5	60.2*	49.9*	23.2	-7.6	40.0*	71.5*
CC(C)n1c(-c2ccc(C(C)(C)C)cc2)n[nH]c1=S	-38.0	46.9	43.5*	42.6*	-8.8	6.8	35.0*	46.4*
COc1ccc2c(=O)c(-c3cnn(-c4ccccc4)c3)c(C)oc2c1	11.4	46.4	69.9*	48.3*	-2.9	-4.8	29.1	65.2*
CS(=O)(=O)Nc1ccc(S(=O)(=O)NC2CCCCC2)cc1	8.7	4.4	-6.0	-2.6	10.2	-5.2	x	x
Cc1cccc(C)c1NC(=S)Nc1ccc(Cl)c(Cl)c1	-8.8	24.7	51.6*	47.5*	-1.1	19.5	38.2*	47.6*
COc1ccc(CCNC(=O)c2c(O)c3ccccc3[nH]c2=O)cc1	1.3	-1.7	-20.4	-40.4	1.7	4.6	x	x
Cc1nn(C)c(C(=O)Sc2ccccc2)c1[N+](=O)[O-]	7.2	34.1	22.3	4.6	x	-2.4	x	x
O=C(/C=C/c1ccc(N2CCC(c3ccccc3)=N2)cc1)c1ccccc1	x	11.8	43.5*	41.3*	-8.9	-5.1	25.1	24.5
Cc1ccccc1-n1c(O)c(C=NC2CCS(=O)(=O)C2)c2ccccc2c1=O (stereo not given)	3.2	-4.9	-3.7	0.9	x	-6.5	x	x
CCN1/C(=C/C=C/c2oc3ccc(-c4ccccc4)cc3[n+]2CC)Oc2ccc(-c3ccccc3)cc21	54.6	-54.3	62.9*	61.3*	51.2*	92.6*	-6.3	42.2*
O=C1/C(=C/c2cccs2)SC(=S)N1c1cccc(O)c1	7.7	47.2	60.8*	41.0*	-2.8	10.1	56.8*	61.0*
CN(c1ccccc1)C(c1ccc(F)cc1)c1nnnn1CC1CCCO1 (stereo not given)	13.7	38.1	9.1	36.5	25.9	3.1	x	x
Cc1cccc(NC(=S)N=Nc2c(O)n(CN3CCOCC3)c3ccccc23)c1C	-102.9	35.2	59.3*	58.8*	-14.0	x	35.9*	41.3*
O=C(Nc1ccc(S(=O)(=O)N2CCCCC2c2cccnc2)cc1)c1ccccc1F (stereo not given)	-2.7	11.5	58.7*	52.4*	-8.2	2.7	47.0*	42.7*
COc1ccccc1CCc1nnc(CCC(=O)NCC[C@@H]2C[C@@H]3C=C[C@H]2C3)o1	14.2	27.7	18.2	18.1	-10.7	10.1	x	x
CC1CCCN(CC(=O)NC(=O)NC2CCCCC2)C1 (stereo not given)	-32.4	1.0	3.5	3.5	x	x	x	x
NNC(=O)Nc1cccc(C(F)(F)F)c1	x	21.8	7.9	12.9	-1.4	3.2	x	x
COC(=O)COc1ccc(-c2ccc(F)cc2)cc1C=O	10.8	39.2	74.2*	61.9*	21.2	-4.9	65.3*	80.2*
COc1ccc(/C=C/C(=O)C2(O)CCCCC2)cc1OC	x	40.7	43.5*	47.5*	0.3	1.9	39.9*	31.4*
O=C(COC(=O)/C=C/C(=O)OCC(=O)NC12CC3CC(CC(C3)C1)C2)NC12CC3CC(CC(C3)C1)C2	-15.7	36.2	45.1*	55.5*	13.8	-18.4	42.9*	13.4
CCOC(=O)c1ccc(Oc2cn[nH]c2-c2ccc(O)cc2O)cc1	-5.9	16.6	0.6	22.2	x	46.5	x	x
SMILES	PfHsp90 yeast 2	tim23-1 inh	TIM10 inh	tim10-1 inh	NALP1 yeast inh	SKKanGAS inh	tim10-1 conf	tim10 confirm
Cc1ccc(CNC(=O)c2ccccc2NC(=O)C2=CSCCO2)cc1	-24.0	23.6	18.0	40.0	7.0	-1.2	17.9	x
c1ccc(-c2nnc(N3CCN(c4ccccn4)CC3)c3ccccc23)cc1	x	33.4	40.7*	52.4*	17.8	15.7	28.8	7.7
COc1ccc(/C=N/Nc2ncnc(Cl)c2N)cc1OC	19.7	8.5	-4.7	4.9	14.5	-6.8	x	x
Cc1nnc(N/N=C/c2cc([N+](=O)[O-])c(N3CCC(C)CC3)cc2N2CCC(C)CC2)n1N	x	32.8	26.7	34.1	9.3	32.9	x	x
Oc1ccc(Cl)cc1-c1cc(-c2ccccc2Cl)[nH]n1	3.5	36.9	41.1*	49.1*	16.9	2.7	36.1*	36.9*
Cc1cccc(NC(=O)c2cc([N+](=O)[O-])ccc2N2CCCCC2)n1	-42.3	31.4	47.0*	43.4*	14.2	3.2	39.4*	18.5
COc1ccc(NC(=O)c2sc3nc(C)nc(N4CCN(c5ccccn5)CC4)c3c2C)cc1Cl	-8.4	9.0	19.8	27.5	27.3	0.8	x	x
CC(=O)Nc1ccc2c(c1)-c1ccc(F)cc1C2	-8.3	x	x	x	x	x	x	x
CCCOc1ccc(CN(CCC#N)C(=S)NC(=O)c2ccccc2)cc1	-84.8	42.2	42.9*	47.7*	-10.9	43.9	34.8*	-13.8
CCCn1c(SCC(=O)Nc2ccccc2C(=O)OC)nc2c1c(=O)n(C)c(=O)n2C	3.7	31.0	46.5*	60.4*	15.3	-0.3	45.1*	46.4*
N/C(=N\OC(=O)c1ccc2c(c1)OCO2)c1cccc([N+](=O)[O-])c1	-19.3	22.9	43.8*	48.4*	1.2	2.0	32.7*	26.1
Cc1cc(-c2nnc(-c3ccccc3)c(-c3ccccc3)n2)c(C)o1	-18.9	49.3	52.0*	48.0*	-1.1	-4.2	46.5*	30.0
CC1CCCN(S(=O)(=O)c2ccc(S(=O)(=O)N3CCCN(Cc4ccccc4)C3)cc2)C1 (stereo not given)	x	x	x	x	17.5	-2.5	x	x
S=C(N/N=C/c1ccco1)NC1CC2CCC1C2 (stereo not given)	-9.6	48.9	42.2*	50.6*	4.6	3.9	35.8*	51.4*
CCNC(=S)N/N=C/c1cccc(OCc2c(F)cccc2Cl)c1	-3.1	30.9	53.3*	44.3*	-2.7	-1.0	37.0*	41.1*
O=C(Nc1cccc(C(F)(F)F)c1)c1ccco1	x	13.9	16.3	4.7	11.7	-4.6	x	x
O=C(c1ccc(Cl)c(S(=O)(=O)N2CCOCC2)c1)N1CCCCC1	6.2	-1.7	-2.3	1.5	2.1	0.1	x	x
COc1ccc(C)c2sc(N3CCCC3)nc12	x	46.3	44.3*	43.5*	22.2	-6.5	33.2*	26.1
C[C@@H]1CC=C[C@H]2[C@H]1C(=O)N(Cc1ccccc1)[C@H]2c1ccc2ccccc2c1	26.7	40.2	47.9*	45.6*	4.7	43.7	47.0*	47.2*
